High-throughput results as filed in PubChem BioAssay.
A selection: hits, their analogues and other compounds. The true share with any hit is near 3.4%.
PGC1a acetyl inh = inhibitors of PGC1a acetylation signal, primary screen, cell-based, U2OS, AlphaScreen, inhibitor mode. 350,000 compounds, 0.17% hits. inhibition, % at 15.6 µM. AlphaScreen anti-acetyl-lysine; with virally co-expressed GCN5 acetyltransferase;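 active = every replicate shows inhibition of at least 40%; inconclusive = mean inhibition at least 40% but some replicate below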;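 note: 0% = neutral control wells and 100% = positive control wells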
SIRT5 block = SIRT5 desuccinylase inhibitors, primary screen, biochemical, fluorescence imaging, single point, set 5. 330,000 compounds, 1.1% hits. AID 652115, 2013. Purified SirT5, succinyl-peptide AMC, trypsin-coupled fluorescence. inhibition, % at 15 µM. NAD-dependent protein deacylase sirtuin-5, mitochondrial (Homo sapiens), Q9NXA8; in the data active = inhibition above about 15%; inconclusive = no clear call, values can overlap the other calls
Target sequence (Q9NXA8 whole entry, looked up): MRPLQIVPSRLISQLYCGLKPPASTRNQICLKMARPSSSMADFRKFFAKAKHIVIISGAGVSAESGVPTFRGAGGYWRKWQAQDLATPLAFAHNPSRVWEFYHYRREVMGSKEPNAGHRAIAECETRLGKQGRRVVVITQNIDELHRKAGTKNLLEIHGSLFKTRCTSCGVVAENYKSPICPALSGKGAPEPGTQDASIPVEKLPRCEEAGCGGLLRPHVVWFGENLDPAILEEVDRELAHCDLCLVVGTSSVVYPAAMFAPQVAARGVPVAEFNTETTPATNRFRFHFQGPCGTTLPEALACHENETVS
LGR2 antag = inhibitors of bursicon-induced LGR2 CRE-luciferase signal, primary screen, cell-based, HEK293, CRE-luciferase reporter, bursicon stimulation | Drosophila bursicon receptor LGR2 (rickets) | bursicon-stimulated, 4 h | inhibition, % at 9.99 µM | 380,000 compounds, 0.35% hits;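 active = drop in luminescence signal, shown as inhibition above about 50% in the replicate tests, limit read from the data, passing the limit was not always enough; inconclusive = probably only some replicates passing the limit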;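 note: agonist challenge used bursicon conditioned medium at about half maximal strength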
EWS-Fli inh = EWS/Fli-driven NR0B1 reporter inhibitors, primary screen, A673 cells, NR0B1 luciferase, luminescence, MLPCN library | viability-normalised | inhibition, % at 12.6 µM | 350,000 compounds, 0.67% hits;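 active = mean inhibition of at least 50% after viability correction, with every replicate also passing that limit; inconclusive = mean reaches 50% but only one of two replicates passes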;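 note: firefly luciferase signal divided by Alamar Blue viability fluorescence both relative to DMSO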
PAX8 reporter = inhibitors of PAX8-driven TPO luciferase reporter, primary screen, RMG-I cells, single concentration. SteadyGlo, 24 h. inhibition, % at 12.6 µM. 360,000 compounds, 1.2% hits;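 active = mean replicate inhibition at least 60% with every replicate also reaching 60%; inconclusive = only one of the two criteria is met; inactive = mean below 60% and not all replicates reaching 60%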;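 note: luciferase light reporting Pax8 driven TPO promoter activity; plate controls were median of neutral control wells for no effect and mitoxantrone controls for full effect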
Ecoli rRNA inh = reduced GFP signal of wild-type E. coli, primary screen, bacterial rRNA inhibitor project, GFP/RFP fluorescence, OD600, single point | GFP signal change (wild-type ribosome), % (test concentration not listed) | E. coli WT GFP vs humanized-ribosome RFP mutants, 24 h; active compounds read low; DMSO median 0, no signal -100 | AID 720706, 2013 | 350,000 compounds, 1.6% hits;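 active = significant combined selectivity score with lowered wild-type GFP, culture density cut under 30%, mutant RFP and density less affected; inactive = any of these conditions unmet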
* marks the source's active call; other numbers are inactive results; ? = inconclusive; nt = no result shown.

SMILES	PGC1a acetyl inh	SIRT5 block	LGR2 antag	EWS-Fli inh	PAX8 reporter	Ecoli rRNA inh
COc1ccc2c(CC(=O)Nc3ccccc3N3CCOCC3)coc2c1	-12.4	-1.2	-8.3	4.2	11.9	-27.4*
O=C(O)c1ccc(-c2ccccc2)[nH]1	33.2	-2.5	-15.0	nt	5.3	-5.2
O=c1c2ccccc2nc(COc2ccccc2)n1/N=C/c1ccc(O)c(O)c1	9.8	-3.4	-36.1	8.9	-28.2	-30.6*
C[C@H]1CN([C@@H](C)CO)S(=O)(=O)c2ccc(C#Cc3cccc(F)c3)cc2O[C@H]1CN(C)C(=O)NC1CCCCC1	14.8	15.0	16.7	20.2	55.1	4.1
NC1=C(Cl)C(=O)c2ccc(S(N)(=O)=O)cc2C1=O	nt	2.1	104.7*	65.1*	120.9*	-45.6
CCC1CCCCN1C(=O)c1cc(COc2ccc3ncccc3c2)on1 (centres undefined)	nt	-3.3	-0.9	20.0	27.8	-30.1*
Cc1noc(C)c1NC(=O)Nc1ccc2c(c1)C(=O)N([C@H](C)CO)C[C@H](C)[C@H](CN(C)Cc1ccc(C(=O)Nc3ccccc3N)cc1)O2	1.5	nt	18.7	20.0	nt	1.3
Cc1noc(C)c1NC(=O)Nc1ccc2c(c1)CC(=O)N([C@H](C)CO)C[C@@H](C)[C@H](CN(C)Cc1ccc(Cl)c(Cl)c1)O2	-2.2	-2.8	4.1	4.6	-7.9	-1.9
COC(=O)c1c(C)nc(C)c(C(=O)OC)c1-c1ccc(OC)cc1	nt	-3.8	-1.9	0.3	10.1	-7.1
CO[C@H]1CN(C)C(=O)c2cc(NC(=O)Nc3cc(F)ccc3F)ccc2OC[C@@H](C)N(C(=O)c2ccccn2)C[C@@H]1C	12.0	nt	-12.6	-3.1	5.2	1.5
C[C@H]1CN([C@@H](C)CO)C(=O)Cc2cc(NS(=O)(=O)c3cn(C)cn3)ccc2O[C@@H]1CN(C)Cc1ccc(C(=O)O)cc1	6.6	-1.8	7.3	-4.9	9.2	-0.8
COc1ccc(C(C)=O)cc1CSc1nnc(Nc2ccccc2C)s1	nt	nt	-2.4	nt	nt	nt
CCOc1ccc(N/C=C/C(=O)c2ccccc2)c([N+](=O)[O-])c1	nt	-3.3	90.8*	59.9*	-26.0	0.2
CCOc1cc(N2CCOCC2)c(OCC)cc1NC(=O)C(C)C	-4.8	0.9	-8.8	2.5	8.2	4.0
CC(=O)N1CC[C@@H]2[C@H]1c1cc(-c3cccc(F)c3)ccc1N(C)[C@@H]2CO	6.1	-17.5	18.6	-4.1	17.2	1.3
CCOC(=O)c1csc(NC(=O)c2cc(=O)c3ccccc3o2)n1	nt	0.2	-21.5	-12.6	-74.7	-25.9*
CN(C)S(=O)(=O)c1cc(NC(=O)CN2CCc3ccccc32)ccc1Cl	74.6*	3.8	nt	-4.2	29.0	5.8
N#Cc1c(NC(=O)/C=C/c2ccco2)sc2c1CCCC2	nt	-2.5	-60.1	-8.8	-0.1	-11.6
COc1cc(C(=O)c2cc3c(cc2C)OCO3)cc(OC)c1OC	-7.9	0.0	-14.7	58.4*	83.7*	0.0
C[C@H](O)C#Cc1ccc2c(c1)O[C@H](CN(C)C(=O)CC1CC1)[C@H](C)CN([C@H](C)CO)S2(=O)=O	-2.7	1.6	-8.2	-0.3	nt	-0.1
C[C@H]1CN(C)C(=O)c2cc(N)ccc2O[C@H]1CN(C)C	nt	nt	nt	nt	nt	0.9
C/C=C/c1cnc2c(c1)C(=O)N([C@@H](C)CO)C[C@@H](C)[C@@H](CN(C)C(=O)NC1CCCCC1)O2	1.6	28.1*	19.5	-8.0	10.4	6.5
CN(C)CCNc1ncnc2c1sc1nc(-c3ccccc3)c3c(c12)CCCC3	18.0	-8.6	26.0	45.1	64.5*	-58.8
